Laboratory results published in PMC4336329 (PLoS ONE, 2015).
Screen size: about 310,000 compounds; about 14,000 (4.5%) showed an effect of 50% or more. Effects have a minus sign here. Shown is part of a subset that was picked to be rich in strong results.

Each molecule was assayed against human ether-à-go-go-related gene (hERG) potassium channel (human, UniProt Q12809) (assay: primary screen, population patch clamp on CHO cells stably expressing hERG; higher = less effect of the substance).
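Note: peak tail current of the secondary pulse compared with the same well before compound.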

human ether-à-go-go-related gene (hERG) potassium channel, sequence (Q12809 whole entry, looked up): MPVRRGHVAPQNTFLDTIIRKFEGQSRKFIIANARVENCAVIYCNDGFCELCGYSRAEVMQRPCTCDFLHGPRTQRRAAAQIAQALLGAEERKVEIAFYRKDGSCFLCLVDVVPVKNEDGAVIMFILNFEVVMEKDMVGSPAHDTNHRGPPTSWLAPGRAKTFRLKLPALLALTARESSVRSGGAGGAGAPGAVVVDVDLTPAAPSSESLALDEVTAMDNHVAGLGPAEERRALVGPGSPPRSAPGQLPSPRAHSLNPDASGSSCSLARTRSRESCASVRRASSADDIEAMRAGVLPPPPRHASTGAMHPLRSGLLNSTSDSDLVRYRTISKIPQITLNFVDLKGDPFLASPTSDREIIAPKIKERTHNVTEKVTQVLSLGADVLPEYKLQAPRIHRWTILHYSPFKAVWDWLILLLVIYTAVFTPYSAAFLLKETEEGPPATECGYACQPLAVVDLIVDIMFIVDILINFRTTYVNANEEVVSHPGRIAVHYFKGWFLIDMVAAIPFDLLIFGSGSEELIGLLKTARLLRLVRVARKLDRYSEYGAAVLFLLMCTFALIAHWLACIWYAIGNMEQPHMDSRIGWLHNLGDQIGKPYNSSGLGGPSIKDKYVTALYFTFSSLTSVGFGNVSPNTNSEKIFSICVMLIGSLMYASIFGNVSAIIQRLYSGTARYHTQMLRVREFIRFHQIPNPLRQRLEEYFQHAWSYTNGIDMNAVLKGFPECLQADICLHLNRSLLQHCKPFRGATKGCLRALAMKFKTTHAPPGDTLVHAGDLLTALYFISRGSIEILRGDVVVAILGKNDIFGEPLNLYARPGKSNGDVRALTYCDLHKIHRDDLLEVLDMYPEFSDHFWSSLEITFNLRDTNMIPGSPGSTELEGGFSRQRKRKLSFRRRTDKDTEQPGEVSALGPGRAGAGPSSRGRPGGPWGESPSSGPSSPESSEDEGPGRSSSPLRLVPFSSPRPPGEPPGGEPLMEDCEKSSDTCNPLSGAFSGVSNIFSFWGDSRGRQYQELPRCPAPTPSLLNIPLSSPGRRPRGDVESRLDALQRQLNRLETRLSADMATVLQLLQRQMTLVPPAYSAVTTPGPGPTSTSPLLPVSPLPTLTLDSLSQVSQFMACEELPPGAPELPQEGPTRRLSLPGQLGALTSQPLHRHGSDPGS

SMILES | hERG current change (%, negative = inhibition) at 10uM [%]
COc1ccc(C(CNC(=O)c2ccc(Cl)c(NC(=O)c3cccs3)c2)N2CCCC2)cc1 (stereo not shown) | -70.9
O=S(=O)(Nc1ccccc1)c1ccc2c(c1)CCO2 | 11
Cc1c(N/C(=N/S(=O)(=O)c2ccc(Cl)cc2)c2ccccc2)c(=O)n(-c2ccccc2)n1C | -20.6
FC(F)(F)c1ccccc1NC(=S)NN=C1CCCCCC1 | 23.5
CCCCCOc1ccc2oc(=O)c3c(c2c1)CCCN3C(=O)CN1CCCC(C(=O)OCC)C1 (stereo not shown) | -0.3
COc1ccc(Cl)cc1NC(=O)COc1ccc(S(=O)(=O)N2CCOCC2)cc1C | 10.8
Br.CCCCCCn1ccc(=N)cc1 | 1.66
O=CNc1ccc(OP(=O)(Oc2ccccc2)Oc2ccccc2)cc1 | -61.7
Cc1nc(N2CCN(C)CC2)c2c3c(sc2n1)CCCC3 | -11.4
CC(=O)Nc1ccc(Nc2ncnc3ccccc23)cc1 | 10.9
COc1ccc(NC(=O)C2CCCN(c3cc(C)nc4ncnn34)C2)cc1 (stereo not shown) | -12.5
COC(=O)c1ccc(OCC(O)CN(CCO)CCO)cc1 (stereo not shown) | -3.29
OC1(c2ccc(F)cc2)CN(c2ccccc2)C2=[N+]1CCS2.[Br-] (stereo not shown) | -13.9
CCN1CCN(CCC(=O)Nc2cccc(C)c2)CC1.Cl | 0.741
Cc1nc2sc(C(c3cccs3)N3CCN(Cc4ccccc4)CC3)c(O)n2n1 (stereo not shown) | -81.2
Cc1nc(NC(=O)CSc2cc(C)c3ccccc3n2)c(Cl)cc1Cl | 5.23
COc1ccc(NC(=O)CN2CCN(CC#N)CC2)cc1 | -75.6
O=c1ccc(-c2ccc([N+](=O)[O-])cc2)nn1-c1ccccc1 | -55
O=C(Nc1ccc(F)c([N+](=O)[O-])c1)C1CC(=O)N(Cc2ccccc2)C1 (stereo not shown) | -34.4
COc1ccc(NC(=O)C(C)SCc2ccccc2)cc1OC (stereo not shown) | -1.56

SMILES | hERG current change (%, negative = inhibition) at 10uM [%]
CCOC(=O)C1=C(C)N(CCCC(=O)O)C(=O)NC1c1ccccc1OS(=O)(=O)c1ccc(C)cc1 (stereo not shown) | -15.2
COc1cc(OC)cc(C(=O)Nc2cccc(-c3ccc(N4CCOCC4)nn3)c2)c1 | 14.5
CCOc1ccc(C2C=C(c3ccccc3)Nc3ncnn32)cc1 (stereo not shown) | -47.2
COc1ccc(NS(=O)(=O)c2cccc(C(=O)NCC3(N4CCCCC4)CCCCC3)c2)cc1 | -55.4
Cc1cc(Cl)ccc1NC(=O)Cn1cncn1 | 14.3
Cc1cccc(NC(=O)CN2C(=O)N/C(=C\c3ccc(N4CCOCC4)cc3)C2=O)c1 | 9.92
CCCCn1c(=O)[nH]c(=O)c2c1nc(CN(C)Cc1cccc(OC)c1OC)n2CCC.O=C(O)C(=O)O | 18.5
Cc1ccc(-c2nnc(N3CCN(C(=O)COc4ccccc4)CC3)c3ccccc23)cc1 | -52.1
CN1C(=O)c2ccc(NC(=O)c3c(F)c(F)c(F)c(F)c3F)cc2C1=O | 18.3
CCOc1ccc(NC(=O)Nc2ccc3c(c2)nc(C)n3C)cc1 | 1.49
COc1ccccc1OCC(=O)Nc1cccc(S(=O)(=O)NC2=NCCCCC2)c1 | -4.65
COc1ccccc1CNC(=O)[C@H](Cc1c[nH]c2ccccc12)NC(=O)[C@@H]1Cc2ccccc2CN1 | -16.5
CN(C(=O)COC(=O)C1c2ccccc2Oc2ccccc21)C1CCS(=O)(=O)C1 (stereo not shown) | 4.56
CCN(CC)S(=O)(=O)c1ccc(NC(=O)CCN2C(=O)C3CC=CCC3C2=O)cc1 (stereo not shown) | -30
C=CCNC(=O)/C(=C/c1cn(-c2ccccc2)nc1-c1cccc([N+](=O)[O-])c1)NC(=O)c1ccccc1 | -3.58
CCN(CC)S(=O)(=O)c1ccc(N2CCN(c3ccccc3O)CC2)nc1 | -52.8
Cc1ccc(S(=O)(=O)N2CCC(C(=O)NCc3ccccc3CN3CCCC3)CC2)cc1C | -68.7
CC(=O)c1cccc(OCC(=O)Nc2cccc(C(=O)Nc3c(C)n(C)n(-c4ccccc4)c3=O)c2)c1 | -7.78
COC(=O)c1ccc(N2CCN(S(=O)(=O)c3ccccc3)CC2)c([N+](=O)[O-])c1 | -14.1
C=CCn1c(NCc2ccccc2)nc2ccccc21 | -26.4

SMILES | hERG current change (%, negative = inhibition) at 10uM [%]
OCCC1CN(Cc2cc(F)ccc2-n2cccn2)CCN1Cc1ccc(F)cc1 (stereo not shown) | -62.5
COc1ccc(OC)c(S(=O)(=O)Nc2c(NC3CCCCC3)c3ccccc3oc2=O)c1 | -54.1
COc1cccc(CC2(CO)CCCN(Cc3cc(F)ccc3-n3cccn3)C2)c1 (stereo not shown) | -77.3
O=C(N=C1SC2CS(=O)(=O)CC2N1c1ccccc1F)C1CCCCC1 (stereo not shown) | 8
Cn1c(SCCS(=O)(=O)c2ccc(Cl)cc2)nnc1-c1ccccc1 | -19.3
O=C(Nc1ncccc1O)c1ccc(Cl)c(S(=O)(=O)N2CCCCC2)c1 | -16.1
CCCCN(CC)Cc1ccc(CNC(=O)Nc2ccc(F)cc2)o1 | -32.1
Cc1ccc(CNC(=O)C2CCN(S(=O)(=O)N3CCCC3)CC2)cc1 | 0.472
O=C(NCc1ccccn1)c1ccc(Cl)c(S(=O)(=O)N2CCOCC2)c1 | -4.89
COc1ccc(/C(C)=N/Nc2nc3ccccc3n3cnnc23)cc1OC | -19.4
Brc1ccc(CN2CCSCC2)cc1 | -65.1
Cc1cc(C)nc(N2CCC(C(=O)NC3CCCc4ccccc43)CC2)n1 (stereo not shown) | 17.6
Br.N=C1CCCN1CC(=O)c1ccc(Cl)cc1 | 1.8
COc1ccc(Nc2cc(Nc3ccccc3)ncn2)cc1 | 11.5
COc1ccc(C(=O)Nc2ccccn2)cc1S(=O)(=O)N1CCOCC1 | -8.04
O=C(CSc1nc(O)c(Cc2ccccc2)c(=O)[nH]1)Nc1ccccc1 | 8.28
COc1ccc(S(=O)(=O)N2CCCC(C(=O)NCc3ccco3)C2)cc1OC (stereo not shown) | 10.1
Cc1cnc(C(=O)OCC(=O)N=c2sccn2Cc2ccccc2Cl)cn1 | 10.1
